Calls of active or inactive are those of the source. The calls were made as follows: active = hit-call score of the fitted dose curve at least 0.9, where 1 is the maximum; inactive = score below 0.9.
The compounds below were run against human DYRK1A CMGC Kinase, DYRK1A (gene 1859) (UniProt Q13627) (assay: ERF_FR_ENZ_hDYRK1A: Eurofins (ERF) Enzymatic Radiometric [Km ATP] KinaseProfiler LeadHunter Assay for human DYRK1A CMGC Kinase).
Protocol: ERF_FR_ENZ_hDYRK1A is a biochemical, single-readout assay that uses extracted gene-proteins in a cell-free assay. Measurements were taken 0.5 hour after chemical dosing in a 96-well plate. See DYRK1A Human CMGC Kinase Enzymatic LANCE Assay [Km ATP], Cerep.ERF_FR_ENZ_hDYRK1A is an assay component calculated from the ERF_FR_ENZ_hDYRK1A assay. It is designed to measure enzyme activity using a type of enzyme reporter as detected by fluorescence intensity with LANCE technology.Data from the assay component ERF_FR_ENZ_hDYRK1A was analyzed at the assay endpoint, ERF_FR_ENZ_hDYRK1A, in the positive analysis fitting direction relative to DMSO as the negative control and baseline of activity. Using a type of enzyme reporter, loss-of-signal activity can be used to understand changes in enzymatic activity as they relate to gene DYRK1A. To generalize the intended target to other relatable targets, this assay endpoint is annotated to the kinase intended target family, where the subfamily is serine/threonine kinase.
DYRK1A (h) is incubated with 8 mM MOPS pH 7.0, 0.2 mM EDTA, 50 uM […], 10 mM MgAcetate and [gamma-33P]-ATP (specific activity and concentration as required). The reaction is initiated by the addition of the Mg/ATP mix. After incubation for 40 minutes at room temperature, the reaction is stopped by the addition of phosphoric acid to […] a concentration of 0.5%. […]

Row | SMILES | AC50
1 | O=C(/C=C/c1ccc(O)cc1)CC(=O)/C=C/c1ccc(O)cc1 | 128 nM (active)
